Several values for one entry are separate records, joined by “and”; a condition that tells them apart may be missing. Identical values can stand only once. Inconclusive results are not listed. Where a structure was tested more than once in an assay, its records may differ in their call. Activity calls are given as the source filed them. The calls were made as follows: active = hit-call score of the fitted dose curve at least 0.9, where 1 is the maximum; inconclusive = response in the unintended direction; inactive = score below 0.9.
Biological target: rat Peripheral-type Benzodiazepine Receptor (PBR), Tspo (gene 24230) (UniProt P16257)
Sequence (P16257 whole entry, looked up): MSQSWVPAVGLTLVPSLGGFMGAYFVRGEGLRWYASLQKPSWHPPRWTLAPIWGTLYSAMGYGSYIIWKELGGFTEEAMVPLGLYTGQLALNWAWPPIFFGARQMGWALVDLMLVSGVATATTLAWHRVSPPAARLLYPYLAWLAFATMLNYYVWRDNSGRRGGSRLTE
Experiment: NVS_MP_rPBR: NovaScreen (NVS) Membrane Protein Assay for rat Peripheral-type Benzodiazepine Receptor (PBR) (AID 2283335)
Outline: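 Single-concentration duplicate screening at 25 uM preceded concentration-series retesting of actives. Binding of a specific radioligand to rat kidney membrane PBR was read by filtration radiodetection after 1 h, with plate-wise positive and negative controls.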

Compound | outcome | AC50
CCCOc1sc(C(=O)N2CCC(c3cc(CN)ccc3F)CC2)c(C)c1Br | inactive | 
CCC(=C(c1ccc(O)cc1)c1ccc(OCCN(C)C)cc1)c1ccccc1 | inactive | 4.37 µM (active) and 3.09 µM (active)
NC(=O)N1C(=O)C(C(=O)c2cc(Cl)cs2)c2cc(F)c(Cl)cc21 (stereo unspecified) |  | 25 µM (active)
CC1=C(/C=C/C(C)=C/C=C/C(C)=C/C(=O)O)C(C)(C)CCC1 | inactive | 
Cc1oc(-c2ccccc2)nc1CCOc1ccc(C[C@H](Nc2ccccc2C(=O)c2ccccc2)C(=O)O)cc1 |  | 4.35 µM (active)
O=C(OCCOCCOC(=O)c1ccccc1)c1ccccc1 | inactive | 
CC[C@H](c1ccc(O)cc1)[C@@H](CC)c1ccc(O)cc1 |  | 822 nM (active) and 258 nM (active)
CCCCCCCCCCCCc1ccccc1S(=O)(=O)O |  | 6.37 µM (active)
O=c1c(-c2ccc(O)cc2)coc2cc(O)ccc12 |  | 14 µM (active)
CCN(CC)CCNc1ccc(CNC=O)c2sc3ccc(OC)cc3c(=O)c12 |  | 6.96 µM (active)

System: not listed separately
Experiment: NVS_IC_rCaBTZCHL: NovaScreen (NVS) Ion Channel Assay for Calcium Channel, Type L, Benzothiazepine Site (CaBTZCHL) (AID 2283337)
Outline: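 Rat cortical membrane preparation, cell-free. Radioligand displaced by test chemical; 1.5 h incubation; filtration, scintillation count. DMSO = negative control/baseline. Primary: duplicate, 25 uM; secondary: concentration series.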

Compound | AC50 | outcome
CCCOc1sc(C(=O)N2CCC(c3cc(CN)ccc3F)CC2)c(C)c1Br | 3.64 µM (active) | 
CCC(=C(c1ccc(O)cc1)c1ccc(OCCN(C)C)cc1)c1ccccc1 | 0.589 µM (active) | 
CCCCCCCC(=O)O |  | inactive
CC(=O)NC1(c2cccc(F)c2)CCN(CC[C@@]2(c3ccc(Cl)c(Cl)c3)CN(c3ccccc3)C(=O)CO2)CC1 | 0.835 µM (active) | 
CCN(CC)CCNc1ccc(CNC=O)c2sc3ccc(OC)cc3c(=O)c12 | 19.2 µM (active) | 

Biological target: bovine Gamma-Aminobutyric Acid Type A Receptor Agonist (GABAR Agonist), GABRA1 (gene 780973) (UniProt P08219)
Sequence (P08219 whole entry, looked up): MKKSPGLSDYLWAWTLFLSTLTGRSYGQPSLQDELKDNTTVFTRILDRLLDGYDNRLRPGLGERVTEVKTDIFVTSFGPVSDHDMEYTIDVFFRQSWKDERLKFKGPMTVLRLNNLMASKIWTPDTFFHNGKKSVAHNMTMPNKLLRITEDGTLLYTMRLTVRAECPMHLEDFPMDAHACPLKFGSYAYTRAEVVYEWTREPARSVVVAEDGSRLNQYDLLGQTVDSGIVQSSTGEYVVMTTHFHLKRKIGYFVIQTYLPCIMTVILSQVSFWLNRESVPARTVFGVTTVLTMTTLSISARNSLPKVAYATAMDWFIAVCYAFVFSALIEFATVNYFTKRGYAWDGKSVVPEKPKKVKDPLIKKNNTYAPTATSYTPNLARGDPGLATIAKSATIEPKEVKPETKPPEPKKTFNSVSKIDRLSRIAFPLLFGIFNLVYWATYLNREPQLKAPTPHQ
Experiment: NVS_LGIC_bGABAR_Agonist: NovaScreen (NVS) Ligand-Gated Ion Channel Assay for bovine Gamma-Aminobutyric Acid Type A Receptor Agonist (GABAR Agonist) (AID 2283338)
Outline: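 Radioligand binding to bovine cerebellar membranes in agonist format, read by filter-based scintillation counting after 1 h. Primary screen in duplicate at 25 uM, with actives followed in concentration series. Gain of signal versus DMSO.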

Compound | outcome
O=C(OCCOCCOC(=O)c1ccccc1)c1ccccc1 | inactive
OCCC(F)(F)C(F)(F)C(F)(F)C(F)(F)C(F)(F)C(F)(F)C(F)(F)C(F)(F)F | inactive
CCCCCCCCCCCCCCCS(=O)(=O)Oc1ccccc1 | inactive

System: guinea pig Histamine Receptor (H2), gene 100729734
Experiment: NVS_GPCR_gH2: NovaScreen (NVS) G Protein-Coupled Receptor Assay for guinea pig Histamine Receptor (H2) (AID 2283342)
Outline: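 Guinea pig striatal membrane preparation with specific radioligand; bound counts measured by filtration and scintillation 1 h post-dosing, DMSO as baseline. Chemicals passing a 25 uM duplicate screen were titrated to a 50 uM maximum.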

Compound | outcome | AC50
C[C@@H]1C[C@H]2[C@@H]3CCC4=CC(=O)C=C[C@]4(C)[C@@]3(F)[C@@H](O)C[C@]2(C)[C@@]1(O)C(=O)COP(=O)(O)O | inactive | 
CCCOc1sc(C(=O)N2CCC(c3cc(CN)ccc3F)CC2)c(C)c1Br |  | 7.46 µM (active)
CCC(=C(c1ccc(O)cc1)c1ccc(OCCN(C)C)cc1)c1ccccc1 |  | 1.33 µM (active)
NC(=O)N(O)[C@@H]1C=C[C@H](Oc2cccc(Oc3ccc(F)cc3)c2)C1 | inactive | 
CC#C[C@]1(O)CC[C@H]2[C@@H]3CCC4=CC(=O)CCC4=C3[C@@H](c3ccc(N(C)C)cc3)C[C@@]21C | inactive | 
CC(=O)NC1(c2cccc(F)c2)CCN(CC[C@@]2(c3ccc(Cl)c(Cl)c3)CN(c3ccccc3)C(=O)CO2)CC1 |  | 8.91 µM (active)
CCN(CC)CCNc1ccc(CNC=O)c2sc3ccc(OC)cc3c(=O)c12 |  | 11.3 µM (active)

Source: PubChem BioAssay (EPA / NIEHS)
